# Reference: PubChem BioAssay (NCATS)
# Results filed as inconclusive are left out. Where a call stands in place of a potency, no number is given. Activity calls are given as the source filed them. Calls come from the whole dose curve; as a rule, active = well fitted inhibition curve with a large enough effect; inconclusive = small, poorly fitted or top-dose-only effect; inactive = flat fitted curve, though single readings scatter.
# What was measured:
# Test in all cases: qHTS profiling for inhibitors of Plasmodium falciparum proliferation (AID 504749); note: nearly all actives have a fitted effect of over 60% in size
# Conditions in all cases: P. falciparum in erythrocytes, SYBR Green DNA, 72 h; series mostly up to 28.7 µM
# DFO2036 = test system: DFO2036
# Procedure, shortened: (§1)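 Each compound contacts P. falciparum-infected red blood cells for 72 h at 37 C; lysis buffer (Tris, EDTA, saponin, Triton X, SYBR Green I) is added and fluorescence measured next morning; values normalized to controls.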
# DIV14 = test system: DIV14
# Procedure, shortened: as §1
# DIV17 = test system: DIV17
# Procedure, shortened: as §1
# DIV30 = test system: DIV30
# Procedure, shortened: as §1
# Dd2 = test system: Dd2
# Procedure, shortened: as §1
# ECU = test system: ECU
# Procedure, shortened: as §1
# FAB9 = test system: FAB9
# Procedure, shortened: as §1
# GB4 = test system: GB4
# Procedure, shortened: as §1
# HB3 = test system: HB3
# Procedure, shortened: as §1
# JCK = test system: JCK
# Procedure, shortened: as §1
# N140 = test system: N140
# Procedure, shortened: as §1
# P93_24 = test system: P93_24
# Procedure, shortened: as §1
# P94_40 = test system: P94_40
# Procedure, shortened: as §1
# PAD = test system: PAD
# Procedure, shortened: as §1
# PC15 = test system: PC15
# Procedure, shortened: as §1
# PC26 = test system: PC26
# Procedure, shortened: as §1
# PC49 = test system: PC49
# Procedure, shortened: as §1
# SC27B = test system: SC27B
# Procedure, shortened: as §1
# TAB109 = test system: TAB109
# Procedure, shortened: as §1
# ICS = test system: ICS
# Procedure, shortened: as §1
# Potency is the fitted concentration of half-maximal effect.
Structure (SMILES),Potency (DFO2036),Potency (DIV14),Potency (DIV17),Potency (DIV30),Potency (Dd2),Potency (ECU),Potency (FAB9),Potency (GB4),Potency (HB3),Potency (JCK),Potency (N140),Potency (P93_24),Potency (P94_40),Potency (PAD),Potency (PC15),Potency (PC26),Potency (PC49),Potency (SC27B),Potency (TAB109),Potency (ICS)
Cl/C(=C\n1cncn1)c1ccc(Cl)cc1Cl,inactive,inactive,inactive,inactive,inactive,inactive,inactive,inactive,inactive,inactive,inactive,inactive,inactive,inactive,inactive,inactive,inactive,inactive,inactive,
CCOC(=O)C(C#N)=C(c1ccccc1)c1ccccc1,inactive,inactive,inactive,inactive,inactive,inactive,inactive,inactive,inactive,inactive,inactive,inactive,inactive,inactive,inactive,inactive,inactive,inactive,inactive,inactive
CCCCc1cc2ccccc2c(OCCN(C)C)n1,inactive,inactive,inactive,inactive,,inactive,inactive,,inactive,inactive,inactive,inactive,inactive,inactive,inactive,inactive,inactive,inactive,inactive,
CCCN(CCc1cccs1)[C@H]1CCc2c(O)cccc2C1,10 µM (active),4.26 µM (active),3.01 µM (active),5.36 µM (active),2.51 µM (active),2.82 µM (active),,1.69 µM (active),10 µM (active),,3.16 µM (active),6.31 µM (active),4.47 µM (active),3.16 µM (active),6.31 µM (active),6.75 µM (active),11.2 µM (active),4.47 µM (active),7.08 µM (active),0.794 µM (active)
Clc1cccc(C(c2ccc3nc[nH]c3c2)n2ccnc2)c1 (stereo unspecified),10 µM (active),15.1 µM (active),13.5 µM (active),12 µM (active),,3.16 µM (active),,12 µM (active),,inactive,10 µM (active),7.08 µM (active),,,12.6 µM (active),,inactive,10 µM (active),,5.62 µM (active)
C=CCN1CCc2nc(N)sc2CC1,inactive,inactive,inactive,inactive,inactive,inactive,inactive,inactive,inactive,inactive,inactive,,inactive,inactive,inactive,inactive,inactive,inactive,inactive,
O=C(Oc1cccc2cccnc12)c1ccccc1,inactive,inactive,inactive,inactive,inactive,inactive,inactive,,inactive,inactive,inactive,inactive,inactive,inactive,inactive,,inactive,inactive,inactive,
CC(=O)N[C@@H](CCC(=O)O)C(=O)O,inactive,inactive,inactive,inactive,inactive,inactive,inactive,,inactive,inactive,inactive,inactive,,inactive,inactive,inactive,inactive,inactive,inactive,inactive
CCCCNC(=O)NS(=O)(=O)c1ccc(N)cc1,inactive,inactive,inactive,inactive,inactive,inactive,inactive,inactive,inactive,inactive,inactive,inactive,inactive,inactive,inactive,inactive,inactive,inactive,inactive,inactive
CC1=C(C(=O)O)N2C(=O)[C@@H](NC(=O)[C@H](N)c3ccccc3)[C@H]2SC1,inactive,inactive,inactive,inactive,inactive,inactive,inactive,inactive,inactive,inactive,inactive,inactive,inactive,inactive,inactive,inactive,inactive,inactive,inactive,inactive
CCN(CC)CCNc1ccc(CO)c2sc3ccccc3c(=O)c12,0.447 µM (active),4.26 µM (active),2.39 µM (active),9.53 µM (active),2.24 µM (active),0.708 µM (active),,1.2 µM (active),8.91 µM (active),11.2 µM (active),0.708 µM (active),0.891 µM (active),1.58 µM (active),1 µM (active),3.16 µM (active),7.57 µM (active),,1.12 µM (active),1.58 µM (active),2 µM (active)
CCN(CC)CCNC(=O)COc1ccc(OC)cc1,inactive,inactive,inactive,inactive,inactive,inactive,inactive,,inactive,inactive,inactive,inactive,inactive,inactive,inactive,inactive,inactive,inactive,inactive,inactive
CCCCCCCCCCCCCC(=O)OC(C)C,inactive,inactive,inactive,,inactive,inactive,inactive,inactive,inactive,inactive,inactive,inactive,inactive,inactive,inactive,inactive,inactive,inactive,inactive,inactive
O=C(O)CCC(=O)Nc1ccc(S(=O)(=O)Nc2nccs2)cc1,inactive,inactive,inactive,inactive,inactive,inactive,inactive,inactive,inactive,inactive,inactive,inactive,inactive,inactive,inactive,inactive,inactive,inactive,inactive,inactive
O=C(NCCc1c[nH]c2ccccc12)c1cccnc1,inactive,inactive,inactive,inactive,inactive,inactive,inactive,inactive,inactive,inactive,inactive,inactive,inactive,inactive,inactive,inactive,inactive,inactive,inactive,inactive
NC(N)=NCc1cccc(I)c1,inactive,inactive,inactive,inactive,inactive,inactive,inactive,inactive,inactive,inactive,inactive,inactive,inactive,inactive,inactive,inactive,inactive,inactive,inactive,
C#C[C@]1(O)CC[C@H]2[C@@H]3CCC4=Cc5oncc5C[C@]4(C)[C@H]3CC[C@@]21C,inactive,inactive,inactive,inactive,inactive,inactive,inactive,inactive,inactive,inactive,inactive,inactive,inactive,inactive,inactive,inactive,inactive,inactive,inactive,inactive
O=C(O)C1(C(=O)O)CCC1.[NH2-].[NH2-].[Pt+2],inactive,inactive,inactive,inactive,,inactive,inactive,inactive,10 µM (active),inactive,inactive,inactive,inactive,inactive,inactive,inactive,inactive,inactive,inactive,
C=C[C@@]1(C)CC(=O)[C@]2(O)[C@@]3(C)[C@@H](O)CCC(C)(C)[C@@H]3[C@H](O)[C@H](OC(C)=O)[C@@]2(C)O1,inactive,inactive,inactive,inactive,inactive,inactive,inactive,inactive,inactive,inactive,inactive,inactive,inactive,inactive,inactive,inactive,inactive,inactive,inactive,inactive
COc1cc(O)c(C(=O)c2ccccc2)cc1S(=O)(=O)O,inactive,,,inactive,inactive,,inactive,,,inactive,,,,,,,inactive,inactive,,3.55 µM (active)
